The structures appear in SMILES notation. The whole screen tested about 2,300 compounds, of which about 1,200 (52%) were called active. Another 34% or so got no clear call; they are omitted. Calls come from the whole dose curve; as a rule, active = well fitted inhibition curve with a large enough effect; inconclusive = small, poorly fitted or top-dose-only effect, or effect the other way; inactive = no such curve, though single readings can be large or run the other way. So high a share suggests a set chosen from earlier hits. This is one part of the list.
Potency is the fitted concentration of half-maximal effect.

The experiment can be described thus: Confirmation screen for delayed death inhibitors of the malarial parasite plastid, 48 hour incubation. Note: nearly all actives have a fitted effect of over 65% in size. Particulars: P. falciparum-infected erythrocytes, luciferase growth; series mostly up to 28.7 µM. Put shortly:
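Single-generation (48 h, 37 C) exposure of integrated firefly luciferase-reporter P. falciparum in red cells, 0.1% parasitemia at 2% hematocrit, Albumax-supplemented RPMI. Falling luciferase signal marks parasite growth inhibition.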
Take `O=S(=O)(c1cccs1)N1CCN(c2ccnc3cc(Cl)ccc23)CC1`: the Potency is 5.01 µM (active).

With `O=C(Cn1c(=O)c(=O)n(Cc2ccccc2)c2ccc(Cl)cc21)Nc1cccc(F)c1`, the Potency was 15.8 µM (active).

As for `C=CCc1cccc(CNc2ccc(Br)cc2)c1O`, the Potency was 3.98 µM (active).

Consider `CC1CCN(c2ccc3nnc(CCC(=O)N4CCN(c5ccccc5F)CC4)n3n2)CC1`, for which the Potency was 10 µM (active).

As to `O=C(Nc1ccccc1C(=O)Nc1ccccc1C(=O)O)c1ccccc1`, the Potency entry was “inactive”.

Consider `CCCCNC(=O)c1onc(CSc2cccc3ccccc23)c1C(=O)O`, for which the Potency result is “inactive”.

As to `COc1ccc(NC(=O)c2c(-c3c(Cl)cccc3Cl)noc2C)c(OC)c1`, the Potency is 3.16 µM (active).

Take `CC1(C)COC(/C=C/c2cccc([N+](=O)[O-])c2)=N1`: the Potency is 14.1 µM (active).

Take `COc1ccc(C(=O)NC2CC2)cc1OC1CCN(C/C=C/c2ccccc2)CC1`: the Potency was 8.91 µM (active).

As for `CC(C)[C@H](NC(=O)N1CCn2c1nc1ccccc12)C(=O)N[C@H](C(=O)O)c1ccccc1`, the Potency result is “inactive”.

Turning to `CCOc1ccc(CCn2c(-c3ccco3)nc3ccccc3c2=O)cc1OCC`, the Potency was 10 µM (active).

For `CN1C(=O)C(C)(C)c2cc(S(=O)(=O)NCC3CCC(C(=O)NCc4ccc(F)cc4)CC3)ccc21` (stereo not drawn), the Potency was 15.8 µM (active).

Turning to `CCOc1ccc(NC(=O)CC2C(=O)N(c3ccccc3)C(=O)N2CCOC)cc1` (stereo not drawn), the Potency result is “inactive”.

For `CC(=O)/C(C#N)=C1\NC(=O)C(Cc2ccc(F)cc2)S1` (stereo not drawn), the Potency was 10 µM (active).

As to `CCCN1CCC(NC(=O)CC2C(=O)NCCN2Cc2cccc(OC)c2)CC1` (stereo not drawn), the Potency entry is “inactive”.

Turning to `Cc1ccc2c(c1)c1c3n2CCN(C(=O)CCl)C3CCC1` (stereo not drawn), the Potency is 12.6 µM (active).

Consider `O=C(CNC(=O)c1ccco1)OCC(=O)c1ccccc1`, for which the Potency result is “inactive”.

`COc1cc(OC)c(OC)cc1CN1CCN(C(=O)c2cccc3ccccc23)CC1`: the Potency is 12.6 µM (active).

Regarding `Cc1c(NC(=O)CSc2nnc3c4ccccc4n(CCc4ccccc4)c3n2)c(=O)n(-c2ccccc2)n1C`, the Potency was 11.2 µM (active).

Regarding `C=CCN=c1scc(-c2ccc(F)cc2)n1/N=C/c1ccccn1`, the Potency was 6.31 µM (active).

Take `Cc1sc2nc[nH]c(=O)c2c1-c1ccc(Cl)cc1`: the Potency result is “inactive”.

As to `CCCCCCCCC[n+]1cccc2c3ccccc3ccc21`, the Potency was 0.398 µM (active).

On to `CCC(C(=O)Nc1sc(C(N)=O)c(C)c1C(=O)OC)c1ccccc1` (stereo not drawn), for which the Potency is 12.6 µM (active).

For the molecule `CC(=O)c1ccc(NC(=S)Nc2ccc3cn[nH]c3c2)cc1`, the Potency entry is “inactive”.

For `O=C(CSc1nc2ccccc2c(=O)n1Cc1ccc(C(=O)NC2CC2)cc1)NCc1ccco1`, the Potency is 14.1 µM (active).

As for `C=CCN(CC=C)C(=O)C1CCN(S(=O)(=O)c2ccc(N3CCCC3=O)cc2)CC1`, the Potency was 14.1 µM (active).

Take `CCOC(=O)C1CCN(c2cc3c(cc2NC(=O)c2ccccc2Cl)n(C)c(=O)n3C)CC1`: the Potency is 11.2 µM (active).

Take `Cc1cccc(NC(=O)CSc2nc3ccccc3nc2N2CCCCC2)c1`: the Potency was 11.2 µM (active).

Regarding `CC(=O)c1ccccc1OCC(O)CN1CCN(C(c2ccccc2)c2ccccc2)CC1` (stereo not drawn), the Potency is 2.24 µM (active).

As to `COc1cccc(CNC(=O)c2cc3oc4ccccc4c3n2C)c1OC`, the Potency entry is “inactive”.

On to `CCCCCn1c(=O)c2ccccc2n2c(CCl)nnc12`, for which the Potency was 10 µM (active).

For the molecule `Cc1c(NC(=S)NC(=O)C(C)(C)C)c(=O)n(-c2ccccc2)n1C`, the Potency result was “inactive”.

Turning to `CC(=O)O[C@@]12CO[C@@H]1C[C@H](O)[C@@]1(C)C(=O)[C@H](O)C3=C(C)[C@@H](OC(=O)C(O)[C@@H](NC(=O)OC(C)(C)C)c4ccccc4)C[C@@](O)([C@@H](OC(=O)c4ccccc4)[C@H]21)C3(C)C` (stereo partly drawn), the Potency was 0.141 µM (active).

As for `Cc1cc(C)cc(C(=O)NC(CC(N)=O)c2ccc(NCC3CC3)c([N+](=O)[O-])c2)c1` (stereo not drawn), the Potency result was “inactive”.

For `COc1cnc(-c2ccccn2)nc1N(C)c1ccccc1`, the Potency is 3.55 µM (active).

Consider `CC1CN(c2nc(-c3ccc(Br)cc3)nnc2-c2ccccc2)CC(C)N1` (stereo not drawn), for which the Potency is 3.98 µM (active).

Take `COc1cccc2sc(NNC(=O)c3nc4ccccc4s3)nc12`: the Potency was 15.8 µM (active).

For `O=C(c1cccs1)N1N=C(c2ccccc2)CC1c1ccccc1O` (stereo not drawn), the Potency is 3.55 µM (active).

As to `CCC(=O)NCCc1cc2ccc(C)cc2[nH]c1=O`, the Potency result was “inactive”.

As to `COc1ccc(C)cc1S(=O)(=O)N1CCN(S(=O)(=O)c2cc(C(=O)O)ccc2C)CC1`, the Potency is 11.2 µM (active).

On to `C=C1c2c(Cl)ccc(O)c2C(O)=C2C(=O)[C@]3(O)C(O)=C(C(N)=O)C(=O)[C@@H](N(C)C)[C@@H]3[C@@H](O)C12` (stereo partly drawn), for which the Potency was 3.98 µM (active).

Turning to `Cc1ccc(-n2ncc3c2CC(C)(C)CC3NC(=O)c2c(C)noc2C)cc1` (stereo not drawn), the Potency is 11.2 µM (active).

Consider `COc1cnc(-c2ccccn2)nc1Oc1ccc(C(C)(C)C)cc1`, for which the Potency is 4.47 µM (active).

As to `Cc1c(C(=O)N2CCC(n3nccc3NC(=O)C3CC3)CC2)[nH]c2ccc(Cl)cc12`, the Potency is 11.2 µM (active).

`COc1ccc(NS(=O)(=O)c2cc(OCC(N)=O)c(C)cc2Cl)cc1`: the Potency was 7.08 µM (active).

For the molecule `CCCNC(=O)COC(=O)c1ccccc1C(=O)c1ccc(Cl)c([N+](=O)[O-])c1`, the Potency is 12.6 µM (active).

As for `Cc1cc(NC(=O)CN2C(=O)NC(c3ccccc3)(c3ccc(C)c(C)c3)C2=O)no1` (stereo not drawn), the Potency is 14.1 µM (active).

Turning to `Cc1ccc(SCC(=O)Nc2ccccc2C(=O)O)cc1`, the Potency result was “inactive”.

Turning to `Cc1cccc(C)c1NC(=O)CCCn1nc(C)c2c(C)n(-c3ccccc3)nc2c1=O`, the Potency is 12.6 µM (active).

In the case of `C=CCNC(=O)c1onc(CSc2cc(C)ccc2C)c1C(=O)O`, the Potency entry was “inactive”.

Consider `Cc1cc(F)ccc1S(=O)(=O)Nc1ccccc1C(=O)Nc1ccccc1-c1nc2ccccc2[nH]1`, for which the Potency is 5.62 µM (active).

Regarding `CCOc1ccc(CNC(=O)c2cc3oc4ccccc4c3n2C)cc1`, the Potency result is “inactive”.

Turning to `CCn1c(/C=C/N(C(C)=O)c2ccccc2)[n+](CC)c2ccc(Cl)cc21`, the Potency is 2.82 µM (active).

As for `C=CCn1cccc(/C=C/C(=O)c2ccc(C(C)(C)C)cc2)c1=S`, the Potency is 1.26 µM (active).

Regarding `Cn1nnnc1Sc1ncnc2scc(-c3cccc(S(C)(=O)=O)c3)c12`, the Potency was 12.6 µM (active).

For `COc1ccccc1CNC(=O)CCCn1nc(C)c2c(C)n(-c3ccccc3)nc2c1=O`, the Potency was 12.6 µM (active).

`O=C(/C=C/c1ccccc1O)c1ccco1`: the Potency entry was “inactive”.

Consider `O=C(NCc1ccc2[nH]c3c(c2c1)CCCC3)c1ccc(S(=O)(=O)N2CCCC2)cc1`, for which the Potency is 15.8 µM (active).

Take `CCOc1ccc(CCNC(=O)COC(=O)c2ccc(C)s2)cc1OCC`: the Potency is 10 µM (active).

For the molecule `COc1ccc(-c2cc(C)no2)cc1S(=O)(=O)Nc1cccc(CN2CCCC2)c1`, the Potency is 14.1 µM (active).

As to `Cc1oc2c(c1C(=O)N1CCOCC1)C(=O)c1ccccc1C2=O`, the Potency is 2 µM (active).

`COc1ccc2nc3sc(C(=O)NCCN4CCc5ccccc5C4)cc3cc2c1`: the Potency was 8.91 µM (active).

In the case of `CCOc1cc(/C=C2/C(=O)ON=C2C)ccc1OCc1ccccc1`, the Potency result is “inactive”.

On to `CC(=O)N1CCc2cc(S(=O)(=O)N3CC(C)CC(C)C3)ccc21` (stereo not drawn), for which the Potency was 11.2 µM (active).

As to `Oc1ccc(-c2n[nH]c(=S)n2-c2ccc3c(c2)OCCO3)c(O)c1`, the Potency is 0.708 µM (active).

In the case of `Cc1ccc(-n2nnnc2Sc2nc([N+](=O)[O-])nn2C)cc1C`, the Potency was 3.55 µM (active).

Take `CCOC(=O)c1sc(NC(=O)CSc2ncccn2)nc1C`: the Potency entry was “inactive”.

With `Cc1ccc(CNS(=O)(=O)c2ccc(C)s2)cc1`, the Potency entry is “inactive”.

Regarding `COc1cccc(COC(=O)C2CC(=O)N(Cc3ccco3)C2)c1OC` (stereo not drawn), the Potency result is “inactive”.

Turning to `CC(=O)c1ccc(NC(=O)C[n+]2cccc(C)c2)cc1`, the Potency result is “inactive”.

On to `COc1ccc(S(=O)(=O)N2CCc3ccccc32)cc1C(=O)Nc1cccnc1`, for which the Potency was 12.6 µM (active).

As for `COc1ccc2[nH]c(=O)c(CN(CCCN(C)C)C(=O)Nc3ccc(F)cc3)cc2c1`, the Potency was 14.1 µM (active).

With `CCOCCCn1c(C)nc2c(c1=O)c1nc3ccccc3nc1n2CCC1=CCCCC1`, the Potency was 7.08 µM (active).

With `O=C(NC(Cc1c[nH]c2ccccc12)C(=O)Nc1ccc(F)cc1)c1cccs1` (stereo not drawn), the Potency was 7.08 µM (active).

With `CCOC(=O)C1CCCCN1Cc1cccc(OCc2ccccc2)c1` (stereo not drawn), the Potency is 14.1 µM (active).

Regarding `COc1cc(/C=C2/CCC/C(=C\c3cc(O)c(OC)c(Cl)c3)C2=O)cc(Cl)c1O`, the Potency is 11.2 µM (active).

As to `O=C(N/N=C/C(Cl)=C\c1ccccc1)c1cccs1`, the Potency is 5.01 µM (active).

With `CC(=O)c1c(C)[nH]c(C(=O)COC(=O)COc2ccccc2F)c1C`, the Potency entry is “inactive”.

Consider `CN(Cc1cccc(Cl)c1Cl)C(=O)c1ccc(NC(=O)CC#N)cc1`, for which the Potency was 3.98 µM (active).

For the molecule `CCN1C(=O)[C@@H]2Cc3c([nH]c4ccccc34)C(c3ccc(OC)cc3)N2C1=S` (stereo partly drawn), the Potency is 15.8 µM (active).

Regarding `NNC(=O)CSc1nc(-c2ccccc2)cn1-c1ccccc1`, the Potency entry was “inactive”.

As for `CCOC(=O)C(=Cc1ccc(Br)cc1)C(=O)OCC`, the Potency was 10 µM (active).

For `CO[C@H]1OC2O[C@@]3(C)CC[C@H]4[C@H](C)CC[C@@H]([C@H]1C)[C@@]24OO3` (stereo partly drawn), the Potency is 0.0708 µM (active).

In the case of `Cc1ccc(Nc2nc(=O)c3cccnc3s2)c(Br)c1`, the Potency result is “inactive”.

For the molecule `CCC(CC)COC(=O)C1=C(C)NC(=O)NC1c1ccccc1Br` (stereo not drawn), the Potency was 12.6 µM (active).

For the molecule `CCc1nc(Nc2ccncc2)c2oc3ccccc3c2n1`, the Potency is 10 µM (active).

As for `O=C(c1ccc(Br)o1)N1CCN(c2ccc3nnc(-c4ccccc4)n3n2)CC1`, the Potency is 12.6 µM (active).

For the molecule `COc1ccc(S(=O)(=O)N2CCCN(S(=O)(=O)c3ccc(OC)c(C)c3)CC2)cc1C`, the Potency is 14.1 µM (active).

`N=C(N)c1ccc(/C=C/c2ccc(C(=N)N)cc2O)cc1`: the Potency was 0.708 µM (active).

In the case of `COc1ccc(CCC(C)N2CCC(Oc3ccc(C(=O)N4CCCC4)cc3)CC2)cc1` (stereo not drawn), the Potency was 12.6 µM (active).

On to `O=C(Nc1cccc(S(=O)(=O)NCc2ccco2)c1)c1cc(-c2ccc(F)cc2)nc2ccccc12`, for which the Potency result is “inactive”.

On to `CN(C)S(=O)(=O)c1ccc(Cl)c(NC(=O)CN2C(=O)NC(C)(C3CC3)C2=O)c1` (stereo not drawn), for which the Potency was 14.1 µM (active).

As for `CCO[C@H]1OC(C(=O)N2CCN(Cc3ccccc3)CC2)=C[C@@H](c2ccc(C(F)(F)F)cc2)[C@@H]1CCCO`, the Potency was 4.47 µM (active).

Values taken from PubChem BioAssay AID504850 (National Center for Advancing Translational Sciences (NCATS), 2011).
